Measurements published in publication PMC5540273 (PLoS ONE, 2017).

Assays:
Details in all cases: concentration: 1 μM, replicates: in singlicate; n = 1
TNNI3K = system: TNNI3K
TRKA = system: T1, TRKA
T1 construct: gene NTRK1

TRKB = system: TRKB
TRKC = system: T2, TRKC
T2 construct: gene NTRK3

TRPM6 = system: TRPM6
TSSK1B = system: TSSK1B
TSSK3 = system: TSSK3
TTK = system: TTK
TXK = system: TXK
[1] = system: TYK2(JH1domain-catalytic)
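Note: KINOMEscan kinase panel screen.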

Row | SMILES | %Inh (TNNI3K) [%] | %Inh (TRKA) [%] | %Inh (TRKB) [%] | %Inh (TRKC) [%] | %Inh (TRPM6) [%] | %Inh (TSSK1B) [%] | %Inh (TSSK3) [%] | %Inh (TTK) [%] | %Inh (TXK) [%] | %Inh [1] [%]
1 | Cc1ccc(C)c(NC(=O)Nc2ccc(C)c(-c3ccc(C(=O)Nc4ccncc4)cc3)c2)c1 [GSK1398473] | 59 | 0 | 0 | 0 | 2 | 17 | 2 | 13 | 25 | 0
2 | Cl.N#CCc1ccc(Nc2nccc(Nc3ccc(Oc4ccccc4)cc3)n2)cc1 [GW639905] | 0 | 0 | 39 | 34 | 29 | 6 | 10 | 11 | 36 | 40
3 | CC(C)NCC(Cc1ccccc1)NC(=O)c1cc(Br)c(-c2ccnc3[nH]ccc23)s1.Cl.Cl (centres unmarked) [GSK1383281] | 0 | 75 | 64 | 52 | 0 | 32 | 2 | 58 | 79 | 53
4 | N#CC1(c2cccc(C(=O)Nc3cccc(Oc4ccc5nc(NC(=O)C6CC6)sc5n4)c3)c2)CC1 | 90.5 | 0 | 7 | 0 | 12 | 0 | 0 | 9 | 86 | 0
5 | Cc1nn2c(=O)cc(N3CCO[C@H](C)C3)nc2n1Cc1cccc(Cl)c1Cl [GSK2373693] | 60 | 0 | 7 | 0 | 0 | 21 | 5 | 0 | 0 | 17
6 | Cc1cccc(Nc2nc(NCCN)ncc2C(N)=O)c1 [GSK1292139] | 0 | 72 | 57 | 43 | 44 | 38 | 55 | 36 | 11 | 44
7 | CN(c1ccc(F)c(NC(=O)c2cccc(OC(C)(C)C#N)c2Cl)c1)c1ccc2nc(NC(=O)C3CC3)sc2n1 | 36 | 6 | 0 | 11 | 9 | 24 | 2 | 6 | 5 | 11
8 | COc1cc(Nc2ccnc3cc(-c4ccncc4)ccc23)cc(OC)c1OC.Cl [GW494610] | 14 | 38 | 7 | 37 | 16 | 0 | 22 | 0 | 92.8 | 17
9 | O=C(Nc1n[nH]c2nc(-c3ccccc3)ccc12)C1CC1 [SB-708999] | 11 | 1 | 0 | 24 | 0 | 0 | 16 | 0 | 5 | 33
10 | COc1cccc(C2=C(Nc3cccc(O)c3)C(=O)NC2=O)c1 [SB-390771] | 21 | 0 | 0 | 46 | 4 | 27 | 9 | 10 | 11 | 21
11 | Cn1cc(-c2cnc(N)c3c(-c4ccc5c(c4)CCN5C(=O)Cc4ccccc4)csc23)cn1 [GSK2593074] | 0 | 79 | 80 | 66 | 15 | 0 | 0 | 7 | 9 | 0
12 | COc1cccc(-c2nc(-c3ccccc3)[nH]c2-c2ccncc2)c1 [SB-610250] | 0 | 0 | 0 | 22 | 10 | 10 | 4 | 16 | 14 | 18
13 | Cl.O=C(Nc1ccc(Oc2ccc3[nH]c(NC(=O)c4ccco4)nc3c2)cc1)Nc1cc(C(F)(F)F)ccc1F [GW683134] | 87 | 98.9 | 98.3 | 97.4 | 1 | 0 | 6 | 0 | 16 | 16
14 | CCNc1nccc(-c2c(-c3ccc(F)cc3)ncn2C2CCN(C)CC2)n1 | 0 | 0 | 0 | 0 | 0 | 0 | 0 | 7 | 0 | 0
15 | Cc1ccc(O)cc1Nc1ccnc2ccc(C(C)(C)C)cc12 [GW856805] | 6 | 37 | 42 | 11 | 21 | 1 | 0 | 17 | 98.9 | 54
16 | Cl.Cl.NC(CNC(=O)c1cc(Br)c(-c2ccnc3[nH]ccc23)s1)c1ccccc1 (centres unmarked) [GSK1322949] | 0 | 100 | 91.6 | 85 | 0 | 7 | 34 | 38 | 0 | 71

Row | SMILES | %Inh (TNNI3K) [%] | %Inh (TRKA) [%] | %Inh (TRKB) [%] | %Inh (TRKC) [%] | %Inh (TRPM6) [%] | %Inh (TSSK1B) [%] | %Inh (TSSK3) [%] | %Inh (TTK) [%] | %Inh (TXK) [%] | %Inh [1] [%]
17 | Nc1cccc(-c2ccc3c(N)n[nH]c3c2)c1 [GSK2193613] | 0 | 35 | 40 | 19 | 0 | 0 | 8 | 21 | 3 | 13
18 | CN(c1ccc(NC(=O)Nc2cccc(Cl)c2)cc1)c1ccnc(N)n1.Cl [GW830707] | 19 | 57 | 45 | 89 | 0 | 3 | 0 | 0 | 0 | 0
19 | CN1CCN(Cc2ccc(NC(=O)Nc3ccc(N(C)c4ccnc(Nc5ccc(CS(C)(=O)=O)cc5)n4)cc3)cc2)CC1.Cl [GW827654] | 46 | 91.4 | 92 | 92.5 | 0 | 0 | 47 | 28 | 85 | 97.9
20 | COc1cc(Nc2nccc(N3CCC(NC(=O)Nc4ccc5c(c4)OCO5)C3)n2)cc(OC)c1OC (centres unmarked) [GSK1379766] | 0 | 57 | 43 | 73 | 47 | 8 | 9 | 0 | 38 | 38
21 | CS(=O)(=O)c1cccc(CNc2nc(Nc3ccc4c(c3)CCC(=O)N4)ncc2C(F)(F)F)c1 | 0 | 98 | 92.9 | 73 | 0 | 0 | 0 | 99.6 | 0 | 89
22 | Cc1cccc(Nc2nc(N[C@H]3CCCC[C@H]3N)ncc2C(N)=O)c1.Cl [GSK986310] | 31 | 99 | 55 | 22 | 0 | 64 | 33 | 36 | 0 | 70
23 | CC(=O)Nc1cn2nc(Oc3cccc(NC(=O)c4cccc(C(F)(F)F)c4)c3)ccc2n1 | 97 | 0 | 0 | 0 | 0 | 8 | 0 | 29 | 61 | 0
24 | Cc1ccc(NC(=O)c2cccc(N3CCCCC3)c2)cc1-c1ccc(C(=O)NCC2CC2)cc1 [GSK1917008] | 28 | 0 | 0 | 0 | 23 | 28 | 10 | 11 | 7 | 16
25 | Nc1ncnc2scc(-c3ccc(NC(=O)Cc4cc(F)ccc4F)cc3)c12.O=C(O)C(F)(F)F [SB-731254-M] | 0 | 62 | 72 | 71 | 31 | 0 | 0 | 0 | 8 | 2
26 | COc1cccc(CC(=O)N2CCc3cc(-c4cn(C)c5ncnc(N)c45)ccc32)c1 [GSK2608899] | 0 | 75 | 28 | 52 | 0 | 29 | 30 | 0 | 0 | 0
27 | COC(=O)Nc1nc2cc(Oc3ccc(NC(=O)Nc4cccc(SC)c4)cc3)ccc2[nH]1.Cl [GW697999] | 81 | 81 | 82 | 90 | 0 | 0 | 11 | 4 | 0 | 10
28 | COC(=O)Nc1nc2ccc(Oc3ccc(CC(=O)Nc4cc(C(F)(F)F)ccc4F)cc3)cc2[nH]1 [GW680903] | 70 | 0 | 37 | 49 | 16 | 0 | 24 | 0 | 8 | 23
29 | CCn1c(-c2nonc2N)nc2c(-c3ccccc3)ncc(OCCCN)c21.O=C(O)C(F)(F)F.O=C(O)C(F)(F)F [GSK260205] | 16 | 0 | 23 | 26 | 19 | 11 | 24 | 0 | 0 | 88
30 | N#Cc1cnc2cc(-c3cnc(CNCCN4CCOCC4)s3)ccc2c1Nc1ccc(Oc2ccccc2)cc1 [GW664114] | 2 | 55 | 42 | 46 | 48 | 1 | 8 | 0 | 71 | 0
31 | Cn1cc(-c2ccc3c(c2)CCN3C(=O)Cc2cc(F)cc(F)c2F)c2c(N)ncnc21 [GSK2634140] | 0 | 36 | 0 | 38 | 8 | 0 | 8 | 0 | 13 | 11
32 | CN(C)CCOc1ccc(-c2cc(-c3ccc(Cl)c(O)c3)c(-c3ccncc3)[nH]2)cc1.Cl.Cl [SB-684387] | 60 | 9 | 21 | 36 | 36 | 0 | 15 | 0 | 56 | 8
